hNpr1 antagonist = blocks ANP-stimulated signaling of human Npr1 receptor; P16066; HEK293 hNpr1 GloSensor cGMP, ANP-stimulated luminescence; Potency, µM (top dose mostly 46.3 µM), actives largely listed as inhibitors; actives 1.6% (n = 76,000); AID 1347048; calls by dose curve; also: nearly all actives have a fitted effect of over 60% in size
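HEK293 cells stably expressing human Npr1 and cGMP GloSensor pGS-40F, loaded 2 h with 2% GloSensor reagent, given compound 30 min at room temperature. Luminescence read before and 20 min after 0.1 nM hNppA.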
3T3 cytotox = kills NIH 3T3 cells; NIH 3T3 viability, CellTiter-Glo ATP luminescence, 48-72 h; Potency, µM (doses to about 96.7 µM), actives largely listed as inhibitors; actives 4.3% (n = 94,000); also: nearly all actives have a fitted effect of over 55% in size
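ATP-dependent luminescence (CellTiter-Glo) served as the viability signal for NIH 3T3 cells treated with compound for 48 or 72 hr at 37 °C.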
HEK cytotox = HEK 293 cell cytotoxicity. HEK 293 viability, ATP luminescence (CellTiter-Glo), 48-72 h. Potency, µM (highest dose often 115 µM), most hits filed as inhibitors. actives 6.6% (n = 94,000). AID 1345083; also: nearly all actives have a fitted effect of over 60% in size
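Cytotoxicity was scored by loss of ATP-coupled luminescence (CellTiter-Glo) in HEK 293 cells. Compound treatment ran 48 or 72 hr at 37 degree Celsius, 5% CO2, 95% humidity.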
GPT2 inh = inhibitors of human GPT2 alanine aminotransferase. Recombinant GPT2, coupled pyruvate oxidase/HRP Amplex Red fluorescence. Potency, µM (titrated, usually from 57.7 µM), hits mostly inhibitors. actives 0.25% (n = 100,000). AID 1671188; also: nearly all actives have a fitted effect of over 60% in size
Target sequence (Q8TD30 whole entry, looked up): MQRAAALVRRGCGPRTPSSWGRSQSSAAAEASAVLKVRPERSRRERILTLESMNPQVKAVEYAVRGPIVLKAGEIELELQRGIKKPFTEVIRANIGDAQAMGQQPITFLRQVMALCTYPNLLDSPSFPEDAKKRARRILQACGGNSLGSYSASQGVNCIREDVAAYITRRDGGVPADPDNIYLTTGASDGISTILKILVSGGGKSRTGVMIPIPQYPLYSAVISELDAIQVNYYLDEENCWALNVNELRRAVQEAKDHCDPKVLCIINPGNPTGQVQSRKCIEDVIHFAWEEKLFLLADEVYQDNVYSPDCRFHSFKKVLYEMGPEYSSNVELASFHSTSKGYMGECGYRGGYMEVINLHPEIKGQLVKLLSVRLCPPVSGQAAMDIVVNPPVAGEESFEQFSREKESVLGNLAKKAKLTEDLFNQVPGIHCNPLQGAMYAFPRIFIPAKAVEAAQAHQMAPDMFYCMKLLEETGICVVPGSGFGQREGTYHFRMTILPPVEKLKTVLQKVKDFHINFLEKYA
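GPT2 10ng/uL, a-KG 250uM, L-Ala 2mM, HEPES pH7.5 + 0.0001% Tween; 30 min RT. Then Amplex mix (PO/HRP/ThPP), 30 min RT dark, fluorescence. AOA 50uM used as positive control.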
Luciferase inh = blocks purified firefly luciferase enzyme activity. purified P. pyralis luciferase, luminescence, biochemical. Potency, µM (series often up to 115 µM), usual class: inhibitors. actives 2.5% (n = 76,000); also: nearly all actives have a fitted effect of over 65% in size
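Cell-free enzyme assay, 10nM P. pyralis luciferase, luciferin and ATP each at 10uM. Inhibition profiled over a 6-point titration, read as luminescence.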
Hits are given with their value; n = inactive; u = inconclusive; x = no result shown; [ ] = remark or other dose. In the library only some 10% were active in any assay of this set; here they are far more common. Unless noted, calls follow the shape of the dose curve; as a rule, active = well fitted curve in the direction sought with a large enough effect; inconclusive = small, poorly fitted or top-dose-only effect, or another doubt; inactive = no such curve, though single readings can be large; an effect the other way counts as inactive or inconclusive.

SMILES	hNpr1 antagonist	3T3 cytotox	HEK cytotox	GPT2 inh	Luciferase inh
O=C(Cc1ccccc1Cl)Nc1ccc(-c2nnc3n2CCCC3)cc1	n	n	n	n	n
COc1ccccc1-n1cnc2cccnc21	n	u	u	n	n
COc1ccc(N2CCN(C3CCCN(CC=C(C)C)C3)CC2)cc1 (stereo not given)	n	n	n	u	n
Cc1nn2c(c1-c1ccccc1[S+](C)(=O)[O-])N(Cc1ccccc1F)CCC2	n	32µM	u	n	n
CCCOc1cccc(-c2nc(C(=O)NCC)cs2)c1	n	u	32µM	n	n
CNC(=O)c1cc(C2CC2)nc2c1c(C1CCCN1C(=O)Cc1cccc(Cl)c1)nn2C (stereo not given)	x	n	u	x	x
COc1ccc(CC(=O)N2CCN(C(=O)c3nc4cccnc4n(Cc4ccccc4)c3=O)CC2)cc1	x	n	u	n	x
O=C(C1CCCN([S+](=O)([O-])c2cccs2)C1)N1CCCC(c2nc3ncccc3[nH]2)C1 (stereo not given)	x	u	89µM	n	x
CN(C)c1ccc(C(=O)NC2CCCN(c3cc(-c4ccc(F)cc4)[nH]n3)C2)cc1 (stereo not given)	n	u	35µM	n	u
Cc1ccc(NC(=O)NCCc2ncc(C)n2C2CCC2)cc1C	n	n	79µM	n	n
CCN1c2cc(C(=O)Nc3ccc(F)c(F)c3)ccc2C(=O)N2CCCCC21 (stereo not given)	n	u	40µM	n	n
COc1cccc(CN2Cc3nc(OCc4ccc(F)cc4)ccc3OCC2=O)c1	u	u	100µM	n	n
Cc1ncccc1C(=O)N1CC(Oc2ccccc2-c2nc(-c3ccccc3)no2)C1	n	u	u	n	40µM
O=[N+]([O-])c1cccc(-c2noc([C@@H]3Cc4nc[nH]c4CN3CC3CCCCC3)n2)c1	n	71µM	56µM	u	n
COc1cccc([S+](=O)([O-])N2CCC3(CC2)CC(=O)Nc2ccccc2O3)c1	n	n	50µM	n	n
COc1ccc(NC(=O)c2ccc3c(c2)N(C)C2CCCCN2C3=O)cc1OC (stereo not given)	n	u	u	n	n
Cc1cc(C)n(CCC(=O)N2c3ccccc3CC2c2noc(C3CCOCC3)n2)n1 (stereo not given)	n	u	u	n	25µM
O=c1c2nc(-c3ccc(O)c(F)c3)ccc2ncn1-c1ccccc1	n	u	n	n	u
O[C@@H]1C[C@@H](c2nc(-c3ccncc3)no2)N(Cc2ccc(F)cc2)C1	n	n	n	n	n
COCCn1c(=O)c(C(=O)NCc2ccc(F)c(F)c2)nc2cccnc21	x	n	n	n	x
CSc1cccc(NC(=O)Nc2cccc(-c3ccc(N4CCCC4)nn3)c2)c1	n	u	u	n	1.8µM
Cc1ccc(C(=O)N2CCC3(CC2)N=C(c2ccccc2)NO3)cc1	n	n	u	n	n
Cn1c2c(c3ccccc31)CN(C(=O)Nc1ccccc1)CC2	n	u	n	n	n
O=C(NCCc1ccccc1)N1CCC(c2noc(COc3ccc(F)cc3)n2)C1 (stereo not given)	x	u	45µM	u	x
Cc1noc(C)c1CN1C[C@H]2[C@H](C1)[S+](=O)([O-])C(C)(C)C(=O)N2CCOc1ccccc1	n	40µM	n	n	n
SMILES	hNpr1 antagonist	3T3 cytotox	HEK cytotox	GPT2 inh	Luciferase inh
COc1ccc2[nH]c3c(c2c1)CCNC31CCN(C(=O)C2CCN2C2CCCCC2)CC1 (stereo not given)	n	u	u	n	n
COc1ccc2nc([C@H]3CCN(CC(C)C)C3)[nH]c2c1	n	112µM	89µM	n	n
O[C@@H]1C[C@@H](c2nc(-c3ccc(OC(F)(F)F)cc3)no2)N(C2CCOCC2)C1	n	u	u	u	40µM
CC(C)(C)CC(=O)Nc1cnc(-c2ccc(Cl)cc2)nc1	3.5µM	40µM	45µM	n	0.28µM
COc1ccc(C(=O)N2CCC(N3C(=O)c4c(c(C)nn4-c4ccccc4)C3C(C)C)CC2)cc1 (stereo not given)	x	n	n	x	x
CNC(=O)CCn1ncc2cc(OCc3ccccc3-c3ccccc3OC)ccc21	n	89µM	u	n	40µM
Cc1cc2cc(C(=O)N3CCN(c4nc5ccccc5s4)CC3)ccc2o1	u	n	u	n	n
CC(C)C(=O)Nc1ccc(C2(C(=O)NCc3ccc(F)c(Cl)c3)CCC2)cc1	n	35µM	79µM	n	n
O=C(NC1CCCN(c2cc(-c3ccccc3)[nH]n2)C1)c1c[nH]c2ccccc12 (stereo not given)	n	u	u	u	39.8µM
COc1ccccc1-c1cc2c(nc1OC)nc(CC1CC1)n2C	n	u	u	n	n
O=C(Nc1nn(Cc2ccccc2)c2cccc(N3CCOCC3)c12)C1CCC1	n	n	u	n[11.5 µM]	n
Cn1ncc2c(C(=O)NCC3CC3)cc(-c3ccsc3)nc21	x	89.1µM	u	n	x
O=C(NCCNC(=O)c1ccc(-c2cccc(C(F)(F)F)c2)cc1)Nc1ccc(Cl)cc1	x	n	n	x	x
Cc1cc(C)c(CNC(=O)c2cc(-c3ccc(CO)cc3)cc3c2OCCN3C)c(=O)[nH]1	n	13µM	89µM	n	n
O=C(NCCCc1ccccc1)c1nc2cccnc2n(Cc2ccccc2)c1=O	x	u	u	n	x
O=C(Nc1cnc(-c2cccc(Cl)c2)nc1)c1ccccc1F	n	n	n	n	1µM
Cc1ccccc1C(=O)N1CCCC1C(=O)N1CCC2(CC1)CC(=O)Nc1ccccc1O2 (stereo not given)	x	n	n	n	x
COc1ccc(CNC(=O)c2nnn3c2CN(Cc2cccc(Cl)c2)C(=O)CC3)cc1OC	n	u	n	n	n
CN1CCN(Cc2ccc(-c3ccc(C(C)(C)C#N)cc3)nc2)CC1	n	u	u	n	n
Cc1ccccc1Cn1cc(-c2ccncc2)cc1C(=O)N1CCN(c2ccccc2)CC1	n	u	u	n	n
Cc1cc(C)c(CNC(=O)c2nc(-c3ccc(CN(C)C)cc3)cc3c2ccn3C(C)C)c(=O)[nH]1	n	14µM	u	n	n
CC(NC(=O)C1CCN(c2nccc(Nc3ccccc3Cl)n2)CC1)c1ccc(F)cc1 (stereo not given)	x	31.6µM	39.8µM	n	x
COc1cccc(CN2C[C@@H]3C(=O)N(Cc4ccc5c(c4)OCO5)C(=O)[C@@H]3C2)c1OC	n	n	u	n	n
COc1ccc(-n2c(=O)c(C(=O)Nc3ccc(F)cc3)nc3cccnc32)cc1	x	n	n	n	x
C=CCNC(=O)c1coc(COc2ccc3c(c2)C(c2cccc(C)c2)N(C(=O)C2CC2)CC3)n1 (stereo not given)	n	u	35µM	n	n
C[C@](Cc1ccc(O)c(O)c1)(NN)C(=O)O	x	x	x	n	x
CSc1ccc(-c2cccc(CN3CCC(N[S+](=O)([O-])c4c(C)noc4C)CC3)c2)cc1	x	14µM	u	x	x

Source: PubChem BioAssay (National Center for Advancing Translational Sciences (NCATS))
